Results reported in the supplement of paper PMC10338343.
± gives the standard deviation.

Test system: MILI (PIWIL2) piRISC loaded with L1MC piRNA (26 nt)
Experiment: pre-steady-state target cleavage rate (min^-1); guide: L1MC piRNA 5'p-UAACUAAAUACUAUGCAAGCUGUAGG; MIWI and MILI are mouse PIWI proteins and EfPiwi is from a freshwater sponge; tags in brackets are library labels; higher = faster piRNA-guided slicing of the target
How it was run: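 Cleave-'n-Seq: a transcribed, DNA-blocked target RNA library (0.1 nM) was mixed with 1 nM active affinity-purified piRISC carrying one synthetic guide, with or without 500 nM GTSF1 partner protein, in HEPES–potassium acetate buffer at 33 °C for 0–8 or 0–960 min. Uncleaved targets were sequenced and normalised to depth and to weakly complementary targets. Three trials were pooled, and k3 was capped at 0.0001 min^-1. The pre-steady-state cleavage rate came from a burst-and-steady-state fit.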

[1] = auxiliary factor: 500 nM mouse GTSF1
[2] = auxiliary factor: none (no GTSF1)

Sequence | pre-steady-state target cleavage rate [1] | pre-steady-state target cleavage rate [2]
UCCUGCUACAGCUUGCAUAGUAUAUACUUA | 0.0361 ± 0.011 | –
UCCUGGAUGAGCUUGCAUAGUAUAUACAAA | 0.00992 ± 0.0056 | –
UCCUGGAUGAGCAAGCAUAGUAUUUACAAA | 0.0174 ± 0.0067 | –
UCCUGGAUGAGCUUGCAUAGUAAAAAGUUA | 0.0673 ± 0.016 | –
UCCUCCUACAGCUACCAUAGUAUUUACAAA | 0.0179 ± 0.008 | –
UCCUGGAUGAGCUUGCAUAGUAUUUGUUA | 0.118 ± 0.028 | –
UCCUGGAUGAGCUUGGAUACUAUUUAGUUA | 0.00767 ± 0.0035 | –
UCCUGGAUGUCCUUGCAUACUAUUUAGUAA | 0.0148 ± 0.0062 | –
UCCUCCUACAGCUUGCAUAGUAAUAAGUUA | 0.129 ± 0.021 | –
UCCUGGUACAGCUUGCAUAGUUUUAGUUA | 0.00982 ± 0.0052 | –
UCCUGGAUGUCCUAGCAUUGUAUUUAGUUA | 0.0111 ± 0.0048 | –
UCCUGGAACUCCUUGCAUAGUAUUUACAAA | 0.241 ± 0.061 | –
UCCUGGAUCAGCUUGCAUAGUUUUUACUUA | 0.00933 ± 0.0038 | –
UCCUGGAUCUGCUUGCAUAGUAUUUACAAA | 0.104 ± 0.022 | –
UCCUGGAACAGCUUGCAUACUAUUUACUUA | 0.0611 ± 0.015 | –
UCCUGGAUGAGCUUGCUUAGAAUUUAGUUA | 0.0121 ± 0.0047 | –
UCCUGCUACAGCUUGCAUAGUCUUUAGUUA | 0.122 ± 0.019 | –
UCCUGGAACUGCUUCCAUAGUAUUUAGUUA | 0.074 ± 0.022 | –
UCCUGGAACAGCUUGCAUAGUAAUUACUUA | 0.023 ± 0.0082 | –
UCCUGGAUCAGCAAGCAUAGUAUUUACAAA | 0.108 ± 0.023 | –
UCCUGGAUGUCGAUGCAUAGUUUUUAGUAA | 0.0058 ± 0.0029 | –
UCCUGGAUGUGCUUGCAUAGUUUUUUGUUA | 0.0102 ± 0.0056 | –

Sequence | pre-steady-state target cleavage rate [1] | pre-steady-state target cleavage rate [2]
UCCUGGAUGUGCUUGCAUAGUAUUUUGAAA | 0.00858 ± 0.0064 | –
UCCUGGAUCAGCUUGCAAAGUAUUUUCAAA | 0.00923 ± 0.0045 | –
UCCUGGAUGUCGAACCAUAGAAUUUUGUUA | 0.251 ± 0.13 | –
UCCUGCUACAGCUUGCAUUCUAUUUAGUAA | 0.0252 ± 0.0088 | –
UCCUGGAUGUCGAACGUAAGUAAUAAGUUA | – | < 0.0001
UCCUGGAUGUCCUUGCAUAGUAUUUAUUA | 0.0219 ± 0.0073 | –
UCCUGGAUGAGCUUGCAUAGUCAUUUAGUUA | 0.00477 ± 0.0039 | –
UCCUGGUACAGCUUGCAUAGUAUUUUCAAA | 0.109 ± 0.027 | –
UCCUGGAACAGCUUGCUAUCAUAAAUCAAA [g15:g23:cont:t1A] | – | < 0.0001
UCCUGGUACAGCUUGCAAUGUAUUUACAAA | 0.00784 ± 0.0049 | –
UCCUGGAUGUGCUUGCAUAGUAUUAAGUAA | 0.015 ± 0.0059 | –
UCCUGGAUGUCGAUCAUAGUAUUUAGUUA | 0.017 ± 0.006 | –
UCCUGGAUGAGCUUGCAUACUAUUAAGUUA | 0.00607 ± 0.0038 | –
UCCUGGAUGUCGAACGAUAGUUAUUUAGUUA | – | < 0.0001
UCCUGGAUGUCGAACGUUAGUAUAUUGUUA | – | < 0.0001
UCCUGGAUGAGCUUGCAUUGUAUUUUGUUA | 0.0997 ± 0.015 | –
UCCUGGAUGUCGAUGCAUUGUAAUUAGUUA | – | < 0.0001
UCCUGGAUGUCCUUGCAUAGUAUUUAGUGUA | 0.0384 ± 0.012 | –
UCCUGGAACAGCUUGCUAUGUAUUUAGAAA | 0.00873 ± 0.0046 | –
UCCUGGAUGUGCUUGGAUAGUAUUUAGAUA | 0.00891 ± 0.0052 | –
UCCUGGAUGUCGAUGCAUAGUAUAAUGUUA | 0.031 ± 0.012 | –
UCCUGCUACAGCUACCAUAGUAUUUAGUAA | 0.158 ± 0.029 | –

Sequence | pre-steady-state target cleavage rate [1] | pre-steady-state target cleavage rate [2]
UCCUGGAUGAGCUUGCUUAGUAUUUACAAA | 0.0262 ± 0.011 | –
UCCUGCUACAGCUUCGUUAGUAUUUAGUAA | 0.154 ± 0.033 | –
UCCUGGAUGUCGAACCAUAGUAUUUUGUAA | – | < 0.0001
UCCUGGAUGAGCUUGCAAAGUUUUUAGUUA | 0.00724 ± 0.004 | –
UCCUGGAACACGUUGCAUAGUAUUUACAAA | 0.0879 ± 0.017 | –
UCCUGGAUCAGCUUGCAUAGUAUAAACAAA | 0.0772 ± 0.019 | –
UCCUGGAUGUCCUUGCAUAGUAAAAAGUUA | 0.0137 ± 0.0059 | –
UCCUGGAUGUCGAUGCAUAGUAAUAAGUUA | 0.00446 ± 0.0033 | –
UCCUGGAACAGCUUGCAUAGUAUAUACUUA | 0.0233 ± 0.01 | –
UCCUGGAUGUCCUUGCAUAGUAUUUUGAUA | 0.0211 ± 0.0077 | –
UCCUGGUACAGCUUGCAUAGUAUUAUCUUA | 0.0311 ± 0.014 | –
UCCUGGAUGUCCUUGCAUAGAAUAUAGUUA | 0.00487 ± 0.0038 | –
UCCUCCUACAGCAACCAUAGUAUUUAGAAA | 0.0741 ± 0.02 | –
UCCUGGAUGUCGAUCCUUAGUAUUUAGUUA | – | < 0.0001
UCCUGGUAGAGCUUGCAUAGUAUUUACUUA | 0.0436 ± 0.012 | –
UCCUGGUACAGCUUGCAUAGUAUAAAGAAA | 0.0207 ± 0.0082 | –
UCCUGGAUGUCGAUGUCAUAGUAUUUAGUUA | 0.0067 ± 0.0037 | –
UCCUGGAUCAGCUUGCUAAGUAUUUACAAA | 0.0261 ± 0.0085 | –
UCCUGGAUCAGCUACGAUAGUAUUUAGUUA | 0.0475 ± 0.0093 | –
UCCUGGAUGUCGAACGAUAGUAUUUAGAUA | – | < 0.0001
UCCUGGAACAGCUUGCAUAGAAUUUACUUA | 0.0289 ± 0.011 | –
UCCUGGAUCAGCUUGCAUAGUAUUAGUUA | 0.141 ± 0.018 | –
